Reference: PubChem BioAssay (NCATS)
Results filed as inconclusive are left out. Activity calls are given as the source filed them. Calls come from the whole dose curve; as a rule, active = well fitted curve in the direction sought with a large enough effect; inconclusive = small, poorly fitted or top-dose-only effect, or another doubt; inactive = no such curve, though single readings can be large; an effect the other way counts as inactive or inconclusive.

What was measured:
[1] = Quantitative High-Throughput drug screen in 47 multiple myeloma cell lines against the NCATS MIPE library collection: KHM11_PLB cell viability assay (AID 1918962); note: nearly all actives have a fitted effect of over 35% in size
Summary of the method: (§1)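 Viability readout: CellTiter-Glo luminescence following 5 min room-temperature incubation with reagent. Prior exposure: 48 h, 37C, humidified 5% CO2, 500 cells per well.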

[2] = Quantitative High-Throughput drug screen in 47 multiple myeloma cell lines against the NCATS MIPE library collection: JIM3_ECACC cell viability assay (AID 1918963; note: nearly all actives have a fitted effect of over 35% in size)
Summary of the method: as §1

[3] = Quantitative High-Throughput drug screen in 47 multiple myeloma cell lines against the NCATS MIPE library collection: JJN3_DSMZ cell viability assay (AID 1918966; note: nearly all actives have a fitted effect of over 50% in size)
Summary of the method: (§2)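 We plated 500 myeloma cells per well, pinned in MIPE 4.0 compounds, and incubated for 48 hours at 37C. ATP was then quantified with CellTiter-Glo, with DMSO and media-only wells defining 100% and 0%.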

[4] = Quantitative High-Throughput drug screen in 47 multiple myeloma cell lines against the NCATS MIPE library collection: H1112_PLB cell viability assay (AID 1918967; note: nearly all actives have a fitted effect of over 30% in size)
Summary of the method: as §2

[5] = Quantitative High-Throughput drug screen in 47 multiple myeloma cell lines against the NCATS MIPE library collection: Karpas25_ECACC cell viability assay (AID 1918968; note: nearly all actives have a fitted effect of over 35% in size)
Summary of the method: as §2

[6] = Quantitative High-Throughput drug screen in 47 multiple myeloma cell lines against the NCATS MIPE library collection: MMM1_PLB cell viability assay (AID 1918976); note: nearly all actives have a fitted effect of over 35% in size
Summary of the method: (§3)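 MIPE 4.0 approved/investigational drugs; 500 cells/well; 48 h 37 °C humidified 5% CO2; CTG luminescence readout; DMSO = 100%, media = 0% viability.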

[7] = Quantitative High-Throughput drug screen in 47 multiple myeloma cell lines against the NCATS MIPE library collection: MOLP8_DSMZ cell viability assay (AID 1918977); note: nearly all actives have a fitted effect of over 45% in size
Summary of the method: as §3

[8] = Quantitative High-Throughput drug screen in 47 multiple myeloma cell lines against the NCATS MIPE library collection: NCIH929_DSMZ cell viability assay (AID 1918978); note: nearly all actives have a fitted effect of over 35% in size
Summary of the method: as §3

[9] = Quantitative High-Throughput drug screen in 47 multiple myeloma cell lines against the NCATS MIPE library collection: OCIMY1_PLB cell viability assay (AID 1918979); note: nearly all actives have a fitted effect of over 35% in size
Summary of the method: as §3

[10] = Quantitative High-Throughput drug screen in 47 multiple myeloma cell lines against the NCATS MIPE library collection: MM1S_ATCC cell viability assay (AID 1918980); note: nearly all actives have a fitted effect of over 45% in size
Summary of the method: as §3

[11] = Quantitative High-Throughput drug screen in 47 multiple myeloma cell lines against the NCATS MIPE library collection: LP1_DSMZ cell viability assay (AID 1918982); note: nearly all actives have a fitted effect of over 35% in size
Summary of the method: as §3

[12] = Quantitative High-Throughput drug screen in 47 multiple myeloma cell lines against the NCATS MIPE library collection: INA6_PLB cell viability assay (AID 1918965; note: nearly all actives have a fitted effect of over 55% in size)
Summary of the method: (§4)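 Approved and investigational drugs from MIPE 4.0 were added by pin tool to 500 cells per well. After 48 hours at 37C, ATP-based CellTiter-Glo luminescence indicated remaining viability.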

[13] = Quantitative High-Throughput drug screen in 47 multiple myeloma cell lines against the NCATS MIPE library collection: KMS21BM_JCRB cell viability assay (AID 1918974); conditions: ATP luminescence, 48 h; viability: at 45.8 µM (top of the series) unless noted
Summary of the method: as §2

[14] = Quantitative High-Throughput drug screen in 47 multiple myeloma cell lines against the NCATS MIPE library collection: KMS26_JCRB cell viability assay (AID 1918975); note: nearly all actives have a fitted effect of over 45% in size
Summary of the method: (§5)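 Relative luminescence from CellTiter-Glo served as the viability signal, referenced to DMSO-treated (100%) and cell-free medium (0%) controls. Treatment lasted 48 hours at 37C with 500 cells per well.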

[15] = Quantitative High-Throughput drug screen in 47 multiple myeloma cell lines against the NCATS MIPE library collection: KMS12BM_JCRB cell viability assay (AID 1918971); note: nearly all actives have a fitted effect of over 35% in size
Summary of the method: as §5

[16] = Quantitative High-Throughput drug screen in 47 multiple myeloma cell lines against the NCATS MIPE library collection: KMS12PE_JCRB cell viability assay (AID 1918972); note: nearly all actives have a fitted effect of over 30% in size
Summary of the method: as §4

[17] = Quantitative High-Throughput drug screen in 47 multiple myeloma cell lines against the NCATS MIPE library collection: MM1R_ATCC cell viability assay (AID 1918981); note: nearly all actives have a fitted effect of over 35% in size
Summary of the method: as §3

[18] = Quantitative High-Throughput drug screen in 47 multiple myeloma cell lines against the NCATS MIPE library collection: KMS20_JCRB cell viability assay (AID 1918973); note: nearly all actives have a fitted effect of over 45% in size
Summary of the method: as §2

[19] = Quantitative High-Throughput drug screen in 47 multiple myeloma cell lines against the NCATS MIPE library collection: KMS27_JCRB cell viability assay (AID 1918970); note: nearly all actives have a fitted effect of over 30% in size
Summary of the method: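 Each line is seeded at 500 cells per well and treated with library compounds for 48 hours under 37 °C, 5% CO2. CellTiter-Glo is then added for 5 min at room temperature before median relative luminescence is recorded.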

[20] = Quantitative High-Throughput drug screen in 47 multiple myeloma cell lines against the NCATS MIPE library collection: JIM1_ECACC cell viability assay (AID 1918964)
Summary of the method: as §2
Potency is the fitted concentration of half-maximal effect.

| SMILES | Potency [1] | Potency [2] | Potency [3] | Potency [4] | Potency [5] | Potency [6] | Potency [7] | Potency [8] | Potency [9] | Potency [10] | Potency [11] | Potency [12] | Potency [13] | Potency [14] | Potency [15] | Potency [16] | Potency [17] | Potency [18] | Potency [19] | Potency [20] |
| --- | --- | --- | --- | --- | --- | --- | --- | --- | --- | --- | --- | --- | --- | --- | --- | --- | --- | --- | --- | --- |
| CCCn1c(=O)c2[nH]c(-c3cnn(Cc4cccc(C(F)(F)F)c4)c3)nc2n(CC)c1=O | inactive | inactive | 5.9 µM (active) | inactive | inactive | 13.2 µM (active) | 5.9 µM (active) | inactive | inactive | 16.6 µM (active) | 10.5 µM (active) |  |  |  |  |  |  |  |  |  |
| COC(=O)Nc1nc2ccc(C(=O)c3ccc(F)cc3)cc2[nH]1 | 0.264 µM (active) | 0.59 µM (active) | 2.35 µM (active) |  |  | 11.8 µM (active) | 0.418 µM (active) | 0.743 µM (active) | 0.662 µM (active) |  | 0.935 µM (active) | 0.418 µM (active) | 0.296 µM (active) | 5.26 µM (active) |  |  |  |  |  |  |
| Cc1cn(-c2cc(NC(=O)c3ccc(C)c(Nc4nccc(-c5cccnc5)n4)c3)cc(C(F)(F)F)c2)cn1 | inactive | inactive | 18.7 µM (active) | inactive | inactive | 11.8 µM (active) | 20.9 µM (active) | inactive | 26.4 µM (active) | inactive | 23.5 µM (active) |  |  |  | 20.9 µM (active) | inactive | 18.7 µM (active) |  |  |  |
| CCn1nnc2c(N3CCOCC3)nc(-c3ccc(NC(=O)Nc4ccc(C(=O)N5CCN(C)CC5)cc4)cc3)nc21 | 0.0059 µM (active) | 0.0235 µM (active) | 0.0187 µM (active) |  | 0.0083 µM (active) | 0.0332 µM (active) | 0.0037 µM (active) | 0.0066 µM (active) | 5.26 µM (active) | 0.0332 µM (active) | 0.0469 µM (active) | 0.0053 µM (active) |  | 0.0418 µM (active) | 0.0059 µM (active) | 0.0469 µM (active) | 0.0469 µM (active) | 0.0235 µM (active) |  |  |
| C=CCn1c(=O)c2cnc(Nc3ccc(N4CCN(C)CC4)cc3)nc2n1-c1cccc(C(C)(C)O)n1 | 0.833 µM (active) | 0.59 µM (active) | 0.743 µM (active) |  |  | inactive |  | 7.43 µM (active) |  |  |  | 0.526 µM (active) | 9.35 µM (active) |  | 0.526 µM (active) | 0.118 µM (active) | 0.166 µM (active) | 8.33 µM (active) |  |  |
| COC(=O)C1=C(C)NC(C)=C(C(=O)OCCN2CCN(C(c3ccccc3)c3ccccc3)CC2)C1c1cccc([N+](=O)[O-])c1 (configuration not stated) | inactive | inactive |  | inactive | inactive | inactive |  | inactive | inactive |  |  |  |  | inactive |  | inactive | inactive | inactive | inactive |  |
| COc1cccc(-c2ccc(NC(=O)C3=C(C(=O)O)CCC3)c(F)c2)c1 | inactive | 23.5 µM (active) |  | inactive | inactive | 20.9 µM (active) |  | 20.9 µM (active) | inactive | 3.72 µM (active) |  |  |  |  |  | 2.96 µM (active) | 23.5 µM (active) |  |  |  |
| CC(C)c1nn(-c2c(Cl)cccc2Cl)c2nc(Cc3ccc(OCCO)cc3)[nH]c(=O)c12 | 0.148 µM (active) | 0.166 µM (active) | 0.0833 µM (active) |  | 0.0372 µM (active) | 0.148 µM (active) | 0.132 µM (active) | 0.105 µM (active) | 0.235 µM (active) | 0.0418 µM (active) | 0.132 µM (active) |  | inactive | 0.148 µM (active) |  | inactive |  | 0.166 µM (active) | inactive |  |
| CCc1c2c(nc3ccc(O)cc13)-c1cc3c(c(=O)n1C2)COC(=O)[C@]3(O)CC | 0.166 µM (active) |  | 0.332 µM (active) | 0.0469 µM (active) | 0.0662 µM (active) | 0.833 µM (active) | 0.166 µM (active) | 0.0469 µM (active) | 0.59 µM (active) | 0.0118 µM (active) | 0.662 µM (active) | 0.001 µM (active) |  | 2.35 µM (active) | 0.0662 µM (active) | 0.187 µM (active) |  | 0.118 µM (active) | 0.0059 µM (active) | 0.0372 µM (active) |
| Nc1nc(Nc2ccc(S(N)(=O)=O)cc2)nn1C(=O)c1c(F)cccc1F | 2.96 µM (active) | 7.43 µM (active) | 5.26 µM (active) | 8.33 µM (active) | 6.62 µM (active) | 10.5 µM (active) |  | 4.18 µM (active) | 13.2 µM (active) | 7.43 µM (active) | 8.33 µM (active) |  |  | 7.43 µM (active) | 5.9 µM (active) | 6.62 µM (active) | 6.62 µM (active) | 4.18 µM (active) | 4.18 µM (active) |  |
| COCCn1c2c([n+](Cc3cnccn3)c1C)C(=O)c1ccccc1C2=O | 0.0296 µM (active) | 0.0264 µM (active) | 0.0023 µM (active) | 0.0526 µM (active) |  | 0.0166 µM (active) | 0.0235 µM (active) | 0.0332 µM (active) | 0.0264 µM (active) | 0.0037 µM (active) | 0.0132 µM (active) |  |  | 0.0148 µM (active) | 0.0418 µM (active) |  | 0.0042 µM (active) | 0.0235 µM (active) |  |  |
